Bioassay records (PubChem)
This is a sample that favours compounds with a hit; in the whole collection about 3.7% have one here.
ERa coact pot – ER-alpha (human) coactivator binding potentiation; P03372; TR-FRET ERalpha-LBD/SRC-Cy5 coactivator binding, 2 h; 100 = basal binding, no effect; coactivator binding (% of control), % at 25.6 µM; 86,000 tested, 1.3% active; in the data active means activity above about 200%;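 further: binding measured in presence of low estradiol as agonist stimulus; 0% = peptide alone without receptor and 100% = receptor with peptide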
Target sequence (P03372 whole entry, looked up, the tested form may be a part): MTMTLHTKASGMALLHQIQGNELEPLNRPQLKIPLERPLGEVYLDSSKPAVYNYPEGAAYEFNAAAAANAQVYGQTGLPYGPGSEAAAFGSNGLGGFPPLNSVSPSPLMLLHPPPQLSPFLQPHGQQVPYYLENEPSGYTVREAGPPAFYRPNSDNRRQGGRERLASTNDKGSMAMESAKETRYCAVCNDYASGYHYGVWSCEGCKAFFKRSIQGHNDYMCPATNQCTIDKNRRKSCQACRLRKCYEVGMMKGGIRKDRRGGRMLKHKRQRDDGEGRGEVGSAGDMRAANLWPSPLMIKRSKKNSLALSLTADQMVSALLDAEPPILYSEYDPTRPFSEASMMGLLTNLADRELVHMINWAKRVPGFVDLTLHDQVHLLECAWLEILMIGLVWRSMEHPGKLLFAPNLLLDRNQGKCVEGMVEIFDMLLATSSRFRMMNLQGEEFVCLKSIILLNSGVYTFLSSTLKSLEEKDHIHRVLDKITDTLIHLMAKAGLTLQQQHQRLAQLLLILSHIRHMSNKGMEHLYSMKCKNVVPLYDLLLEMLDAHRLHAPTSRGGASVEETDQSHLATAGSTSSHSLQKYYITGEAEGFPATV
ERa coact inh – blocks coactivator binding to human estrogen receptor alpha; 86,000 tested, 1.7% active; P03372; TR-FRET ER-alpha LBD / SRC-1 peptide, estradiol-bound; inhibition, % at 25.6 µM; in the data active means inhibition above about 50%;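 further: 0% = receptor plus peptide control and 100% = peptide only without receptor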
Smad3 inh – blocks human Smad3 binding to FoxH1 peptide. P84022. TR-FRET Smad3/Dy647-FoxH1 peptide binding, europium anti-His. AID 630. inhibition, % at 25 µM. 88,000 tested, 0.29% active;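 active means compounds that reduce the energy-transfer binding signal between the protein and its labelled peptide by more than half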;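 further: 0% = Smad3 plus labelled peptide maximal FRET and 100% = peptide-only background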
ERb coact inh – ER-beta (human) coactivator binding inhibition. AID 633. 86,000 tested, 1.3% active. TR-FRET ER-beta LBD / SRC1-Cy5 peptide binding; receptor agonist-loaded with 1 µM estradiol. inhibition, % at 25.6 µM. Q92731;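 active means compounds whose percent inhibition of the receptor-coactivator binding signal exceeds about 50% in the single-dose screen, limit read from the data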;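 further: 0% = receptor plus peptide wells without compound and 100% = peptide-only wells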
* hit, by the source's call; x = not tested or not shown; ! = a repeat was not active; [ ] = another dose, or the depositor's remark.

SMILES | ERa coact pot | ERa coact inh | Smad3 inh | ERb coact inh
[Cu].c1ccc2c(c1)-c1nc-2nc2[n-]c(nc3nc(nc4[n-]c(n1)c1ccccc41)-c1ccccc1-3)c1ccccc21 | x | x | -8 | x
Cc1occc1C(=O)Nc1ccc(Br)cc1F | 78 | -2 | 0 | 3
CC(=O)[C@@H](C)CCO[C@]1(C)OCC[C@@H]1C | x | x | -5 | x
CN(/N=C/c1cccnc1)c1cnn(-c2ccc(F)c(Cl)c2)c(=O)c1Cl | 125 | 61* | -26 | 37
O=C(O)c1[nH]c2ccccc2c1-c1ccccc1 | 80 | 20 | 80*[fluorescence artefact?] | 3
COc1ccc(-c2ccc(-c3noc(C(C)C)n3)c(OC)n2)cc1 | 128 | -8 | 0 | -9
Cc1cc(C(=O)OCC(=O)c2ccc(Br)s2)c(C)o1 | 95 | 14 | 3 | 10
CC(/C=C/c1ccc2c(c1)OCO2)=N\NC(=O)c1cccc([N+](=O)[O-])c1 | 58 | 68*[fluorescence artefact?] | 15 | 17
O=C(O)[C@@H]1O[C@H]1C(=O)O | x | x | -4 | x
COc1ccc(CC(=O)n2nc(-c3ccc(Cl)cc3)nc2NCc2ccco2)cc1 | 94 | 6 | -6 | -2
Cn1c(=O)c2nc(-c3ccc(Cl)cc3Cl)oc2c2ccccc21 | 132 | 59*[fluorescence artefact?] | 10 | 45
COc1cc(NC(=O)CSc2nnnn2-c2ccccc2)cc(OC)c1OC | 229*[fluorescence artefact?] | 11 | 18 | 9
COc1ccc(S(=O)(=O)NC(C(C)C)C(C)C)cc1OC | 129 | -4 | -4 | -8
COc1ccc(/C=C(\C#N)C(N)=O)c(OC)c1 | x | x | 5 | x
COc1ccccc1-c1nc2s/c(=C\c3cccs3)c(=O)n2n1 | 43 | 67*[fluorescence artefact?] | 7 | 39
COc1cccc(-c2ccc(-c3noc(-c4cccs4)n3)c(OC)n2)c1 | 310*[fluorescence artefact?] | 14 | -16 | 17
O=C(O)CCC(=O)Nc1ccc(Cc2ccc(NC(=O)CCC(=O)O)cc2)cc1 | 115 | 2 | 9 | 0
CCN(CC)C(=O)c1c[nH]c2ccc(S(=O)(=O)Nc3cc(C)cc(C)c3)cc2c1=O | 26 | 56* | 9 | 24
Cc1cc2c(C)c(C)c(=O)[nH]c2cc1N | 16 | 69*[fluorescence artefact?] | 0 | 44
O=C(Cn1c(=O)oc2cc(S(=O)(=O)N3CCCC3)ccc21)Nc1cccc(C(F)(F)F)c1 | 234*[fluorescence artefact?] | 60*[fluorescence artefact?] | 2 | -5
COc1cc2c(cc1O)[C@@H](c1cc(O)c(O)c(OC)c1)[C@](O)(C(=O)O)[C@@H](CO)[C@@H]2O | x | x | 0 | x
CCSc1nnc(Cc2cc(=O)[nH]c(=O)[nH]2)n1-c1cc(C)ccc1C | 131 | 2 | 4 | 70*
Cc1cccc(NC(=O)C2CCN(c3nc(C)cc(C)n3)CC2)c1 | 115 | 0 | 7 | 55*[fluorescence artefact?]
O[C@@H](c1cc(-c2ccc(Cl)cc2)nc2ccccc12)[C@@H]1CCCCN1 | x | x | 12 | x
CN(C)c1ccc(NC(=O)Cn2cc3c(n2)CCCC3)cc1 | 16 | 85*[fluorescence artefact?] | -2 | 95*[fluorescence artefact?]
SMILES | ERa coact pot | ERa coact inh | Smad3 inh | ERb coact inh
Cc1onc(-c2ccccc2Cl)c1C(=O)NCc1ccco1 | 41 | 86*[fluorescence artefact?] | 23 | 54*
O=C(C[C@@H](C(=O)O)N1CCOCC1)c1ccccc1 | x | x | 32 | x
Nc1nc(N)[n+]([O-])c(N)c1NCO | x | x | 4 | x
Cc1ccc(N2CC(C(N)=O)CC2=O)cc1 (stereo unspecified) | 99 | -1 | 51* | 2
O=C(Nc1cc2nn(-c3ccccc3)nc2cc1Cl)c1ccco1 | 100 | 62*[fluorescence artefact?] | -6 | 30
Cc1cc(C)c(C#N)c(SCc2ccccc2)n1 | 94 | 1 | -6 | -3
O=C1c2oc3ccccc3c(=O)c2C(c2ccc(Br)cc2)N1c1ncccn1 (stereo unspecified) | 316* | 39 | -36 | 27
C[C@@]12CC[C@H]3c4ccc(OP(=O)(O)O)cc4CC[C@@H]3[C@H]1CCC2=O | x | x | -8 | x
O=C(Nc1ccc2c(c1)nc1n2CCSC1)c1ccco1 | 123 | 80* | 44 | 61*[fluorescence artefact?]
CC(C)(CCC(C)(C)c1ccccc1)c1ccccc1 | x | x | -3 | x
CO[C@@H](NC(N)=O)C(=O)O | x | x | 0 | x
Clc1ccc(-c2nc(-c3ccccn3)no2)cc1Cl | 265* | 27 | -3 | 17
c1cc(-c2nc3ccccc3o2)nc(-c2nc3ccccc3o2)c1 | 248* | 12 | 8 | 29
O=C(Nc1ccccc1)c1ccc2nc(-c3ccco3)c(-c3ccco3)nc2c1 | 35 | 90*[fluorescence artefact?] | 4 | 88*[fluorescence artefact?]
COCCn1c(SCC(=O)Nc2ccc(S(=O)(=O)N(C)C)cc2)nc2ccccc21 | 111 | -8 | -33 | 6
CCC1(CC)C(=O)N(C)C(=O)NC1=Nc1ccc(OC)cc1 | 100 | -4 | 5 | 11
Cc1ccccc1C(=O)Nc1ccc(Br)cn1 | 204* | -5 | -6 | -2
O=C(Nc1cc(S(=O)(=O)N2CCOCC2)ccc1Cl)C(=O)c1c(-c2ccccc2)cc2ccccn12 | 107 | 3 | 10 | -11
O=C(c1cc2ncc(Br)cn2n1)N1CCOCC1 | 36 | 49 | 9 | 58*
OC[C@@H]1O[C@H](n2cnc3c(/C=C(\O)c4ccccc4)ncnc32)[C@H](O)[C@H]1O | x | x | 2 | x
Cn1c(C(=O)NC2CCCCCC2)cc2c(=O)n(C)c3ccccc3c21 | 223*[fluorescence artefact?] | 23 | 0 | 28
N#Cc1c(SCC(=O)Nc2nccs2)nc2c(c1-c1ccco1)CCCC2 | 83 | 64* | 12 | 37
O=C(Nc1ccc(-n2nncc2-c2ccco2)cc1)c1cc2ccccc2oc1=O | 186 | 69* | 43 | 65*[fluorescence artefact?]
Cc1nn(-c2ccccc2)c2nc(N)c(C#N)c(-c3ccc(F)cc3)c12 | 215*[fluorescence artefact?] | 13 | 2 | 13
CCOc1ccc(-n2c(Cc3cc(=O)[nH]c(=O)[nH]3)nnc2SCC(=O)OC)cc1 | 89 | -1 | 1 | -14
SMILES | ERa coact pot | ERa coact inh | Smad3 inh | ERb coact inh
Cc1nn(-c2ccc(F)cc2)c2sc(C(=O)OCC(=O)N3CCC(C)CC3)cc12 | 103 | -8 | 5 | 7
O=C(O)[C@H]1CCCN1Cc1cc2ccccc2c2ccccc12 | x | x | 0 | x
CCN(CC)c1ccc(NC(=O)c2cnn(CC)c2)cc1 | 38 | 38 | -10 | 78*[fluorescence artefact?]
O=C(c1ccco1)N1CCN(C(=O)c2ccc(Cn3cc(Br)cn3)o2)CC1 | 105 | 2 | -14 | 1
O=C(NNC(=O)c1ccc(SCC2CCCO2)c([N+](=O)[O-])c1)c1ccc(F)cc1 (stereo unspecified) | 104 | 5 | -8 | 2
Cc1ccc(-n2ncc3c(=O)[nH]c(SCC(=O)N4CCCC4)nc32)cc1C | 115 | 0 | 0 | -7
N[C@@H](Cc1nn[nH]n1)C(=O)O | x | x | 4 | x
Cc1cc(C(=O)OCC(=O)c2ccc(Br)s2)no1 | 58 | 58* | 17 | 48
Cc1ccc(S(=O)(=O)Nc2ccccc2C(=O)c2ccc(C)c(C)c2)cc1 | x | x | 17 | x
COc1ccc(CNC(=O)CSc2nc(-c3ccccc3)cc(-c3cccs3)c2C#N)cc1 | 147 | 10 | -14 | 4
COc1cccc2cc(-c3nc(-c4cccs4)cs3)c(=O)oc12 | 86 | 50*[fluorescence artefact?] | 3 | 24
Clc1ccc(-c2nnc3sc(-c4ccccn4)nn23)cc1 | 105 | 9 | -2 | 7
Cc1cc(Cc2cc(C)cc(C(C)(C)C)c2O)c(O)c(Cc2cc(C)cc(C(C)(C)C)c2O)c1 | x | x | 34 | x
